# An excerpt weighted towards active compounds, which were near 3.5% of everything screened.
# MITF inh: blocks human microphthalmia-associated transcription factor. O75030. AlphaScreen MITF homodimerization, bead proximity signal. 650,000 compounds, 0.91% hits. inhibition, % at 2.6 µM. AID 1259374; in the data active = inhibition above about 50%;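 also: 0% = vehicle wells with protein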
# TEAD-YAP block: TEAD-YAP interaction inhibition | HEK-TIYL cells, TEAD-Gal4/YAP UAS-luciferase luminescence | inhibition, % at 9.12 µM | 640,000 compounds, 1.4% hits | AID 1259422; in the data active = inhibition above about 32%;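 also: 0% = median of test compound wells and 100% = reference inhibitor wells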
# GPR151 activ: human GPR151 activation; PathHunter beta-arrestin GPR151 cells, luminescence; 650,000 compounds, 1% hits; activation, % at 11.2 µM; AID 1508602; in the data active = activation above about 4.9%;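 also: 0% = median of compound wells and 100% = cells with positive control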
# FBW7 activator: human FBW7 E3 ligase activation, primary screen; AID 1259310; Q969H0; 650,000 compounds, 0.13% hits; normalized activity (activation), % at 26.1 µM; AlphaScreen FBW7–phospho-cyclin E peptide binding, activator screen; in the data active = normalized activity above about 1.9%;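 also: purified mutant Fbw7 with reduced substrate affinity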
# GPR151 conf act: confirmation of human GPR151 activators. shares compounds with GPR151 activ. GPR151 PathHunter beta-arrestin cells, luminescence, 90 min; % of EA-reagent control over plate median. activation, % at 11.2 µM. 6,700 tested, under 10 active. AID 1508609;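 active = mean percent activation across replicates above the confirmation screen cutoff of 4.91%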
# GPR119 counter: counter-screen for GPR151 activators: effect on human GPR119; shares compounds with GPR151 activ; GPR119 PathHunter beta-arrestin cells, luminescence, 90 min; 0 = compound-well median, 100 = enzyme-acceptor control; activation, % at 11.2 µM; 6,700 compounds, 0.3% hits;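 active = mean percent activation in the counterscreen above 29.09%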;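 also: counterscreen on off-target GPR119 to flag nonselective hits from the GPR151 activator screen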
# Target sequence (Q8TDV5 whole entry, looked up): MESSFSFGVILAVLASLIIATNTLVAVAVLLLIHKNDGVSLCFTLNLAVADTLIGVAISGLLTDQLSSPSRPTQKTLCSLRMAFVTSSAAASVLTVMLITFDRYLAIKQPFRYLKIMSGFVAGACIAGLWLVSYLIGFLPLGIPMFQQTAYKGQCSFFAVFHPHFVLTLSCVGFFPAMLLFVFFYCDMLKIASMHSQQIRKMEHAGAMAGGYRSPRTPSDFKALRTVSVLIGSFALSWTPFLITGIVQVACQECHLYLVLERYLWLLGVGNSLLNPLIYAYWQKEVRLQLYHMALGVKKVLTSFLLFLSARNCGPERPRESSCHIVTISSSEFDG
# An asterisk follows results filed as active; x = no result shown; ! = not active in a repeat.
SMILES,MITF inh,TEAD-YAP block,GPR151 activ,FBW7 activator,GPR151 conf act,GPR119 counter
N#CC1=C(N)OC2=C(C(=O)CC(c3ccccc3)C2)C12C(=O)Nc1ccc(Br)cc12 (stereo not given),7.6,2.1,-1.2,-0.1,x,x
NC(=O)C1CCN(CC(=O)Nc2ccc(N3CCOCC3)cc2)CC1,1.7,9.2,5.9*,-0.1,0.5,7.0
COc1ccc(N2CCN(CC(O)COc3ccccc3C(C)=O)CC2)cc1 (stereo not given),14.6,9.2,5.9*,-0.1,0.1,8.3
Cc1cccc(OCCCNCCO)c1C,18.6,4.1,-0.8,0.9,x,x
CN(Cc1cccc(C(=O)NCCCCCCNS(=O)(=O)c2cccc3c(N(C)C)cccc23)c1)C(=O)Nc1ccc(-c2cn[nH]c2)cc1,19.4,20.6,5.7*,3.1*,0.4,9.0
O=C(CSc1nnc2ccc(-c3cccnc3)nn12)N1CCc2ccccc21,8.8,-5.2,5.4*,1.0,1.0,3.8
CCC(C)(C(=O)NC1CCCC1)N(C)C(=O)Cc1cccs1 (stereo not given),-10.8,0.6,-1.1,-0.2,x,x
COCC(=O)NC(c1ccccc1)c1cc(Cl)c2cccnc2c1O (stereo not given),27.3,24.5,-0.4,-0.4,x,x
CCCCN(/C=N/S(=O)(=O)c1ccccc1)CCCC,47.9,2.8,10.6*,0.4,0.2,2.2
COc1ccc(/C=N/n2c(SC)nnc(C(C)(C)C)c2=O)cc1OC,4.7,-0.9,6.2*,0.1,0.1,5.3
COc1cccc(CN2CCN(C(=O)CCC3(C)CCC(=O)N3)CC2=O)c1 (stereo not given),-4.4,-0.1,7.8*,-0.1,0.1,19.1
Cc1cc(C)c2sc(NC(=O)CCC3CCCC3)nc2n1,-6.2,-11.0,5.3*,-0.3,1.1,-7.4
N#Cc1c(NC(=O)CN2CCN(c3ccccc3F)CC2)sc2c1CCCC2,-4.1,-15.8,6.6*,-0.1,0.4,8.2
CSc1cccc(NC(=O)CCC(=O)N2CCSc3ccccc32)c1,2.8,-0.9,17.2*,0.1,-0.5,-6.6
COc1cc(CN2CCC(c3nc(-c4ccccc4)no3)CC2)cc(OC)c1,-8.3,-6.3,-0.5,-0.1,x,x
Cc1ccc(C(C)C)c(OCCOCCN2CCNCC2)c1,-3.9,2.6,1.4,-0.2,x,x
CC(C)N(CCNc1cc(-c2csc3ccccc23)nc(N)n1)C(C)C,6.0,4.8,1.6,0.0,x,x
COc1ccc(C2Nc3ccc(C(=O)c4ccccc4)cc3NC3=C2C(=O)CC(C)(C)C3)cc1 (stereo not given),8.0,15.5,-0.5,0.1,x,x
O=C(NC(=O)c1ccc(Cn2cc(C(F)(F)F)ccc2=O)cc1)Nc1cccnc1,-7.8,-0.2,5.2*,-0.2,-0.9,-11.1
COc1ccc(C2C(C(=O)N3CCN(Cc4ccc5c(c4)OCO5)CC3)c3ccccc3C(=O)N2C)cc1 (stereo not given),3.0,10.4,2.9,0.6,x,x
COC(=O)C1=C(C)NC2=C(C(=O)CC(c3cccs3)C2)C1c1ccc([N+](=O)[O-])cc1 (stereo not given),1.2,11.4,0.1,-0.1,x,x
Cc1ccc(N2C(=O)C(Cl)=C(N3CCCCC3)C2=O)cc1,-11.6,7.0,7.5*,0.3,-0.6,-2.3
CC1=C(C(=O)Nc2ccccc2)C(c2cccs2)C(C#N)=C(SCC(=O)Nc2ccccc2C)N1 (stereo not given),-13.4,-5.1,-0.8,-0.1,x,x
COC(=O)c1sc2ccccc2c1NC(=O)c1ccc(Oc2ccccc2)cc1,-13.1,3.0,10.3*,0.1,-0.3,0.0
O=C(COC(=O)c1cccnc1Cl)c1ccccc1Br,19.4,6.9,0.1,0.8,x,x
SMILES,MITF inh,TEAD-YAP block,GPR151 activ,FBW7 activator,GPR151 conf act,GPR119 counter
CCCCN(C)S(=O)(=O)c1ccc(C(=O)Nc2ccc3sc(C)nc3c2)cc1,27.0,61.0*,5.2*,0.5,0.5,13.1
CCc1cccc(C)c1NC(=S)N(Cc1ccc(C)cc1)Cc1ccco1,1.4,-6.0,1.1,-0.1,x,x
NS(=O)(=O)c1ccccc1NC(=O)c1c(O)c2cccc3c2n(c1=O)CC3,-4.7,-9.4,5.2*,-0.1,-0.8,-9.9
COC(=O)c1ccc(-n2nnnc2SCc2c(C)ccc3ccccc23)cc1,4.3,-5.0,2.7,0.0,x,x
COc1ccc(CCNc2cc(C)nc(N3CCOCC3)n2)cc1,2.1,-9.5,1.5,-0.1,x,x
C/C=C/c1ccc(OCCCNC)c(OC)c1,30.8,-15.3,6.1*,-0.5,-0.1,6.3
CN(Cc1ccccc1)C(=O)CCC1CCN(C(=O)C(=O)c2ccccc2)CC1,-7.1,-19.3,5.2*,-0.2,-0.8,2.1
COc1ccc(/C=C2\SC(=N)N(C)C2=O)cc1OC,8.9,-8.0,0.0,0.0,x,x
Nc1nnc(SCC(=O)OCC(=O)Nc2ccc(Br)cc2F)s1,1.1,18.6,6.2*,-0.3,-0.3,-4.3
COc1ccc(C(=O)n2nc(N)c3cc4ccc(C)cc4nc32)cc1,10.5,-37.2,-1.8,0.1,x,x
Cc1ccc(N2C(=O)C3CC=CC(C)C3C2=O)cc1 (stereo not given),7.2,-17.3,11.7*,0.3,-0.2,-4.5
CCS(=O)(=O)N1CCC(c2[nH]ncc2-c2cc(C)no2)CC1,20.5,-4.6,5.9*,0.1,1.4,8.5
O=C(CCC1(Cc2ccc3c(c2)OCO3)CCC(=O)N1)NCCc1cccs1 (stereo not given),7.2,8.3,2.2,0.1,x,x
CC(C)(C)c1ncn(-c2ccc(Nc3nccc(-c4cc(F)nc(F)c4)n3)cc2)n1,-13.1,-4.1,-0.7,-0.1,x,x
Cc1nc(NCC2CC2)sc1-c1ccn(-c2cccc(F)c2)n1,0.1,9.2,5.8*,-0.1,0.2,-1.9
CC(C)CC(=O)Nc1ccnn1C1CCN(CC2CC=CCC2)CC1 (stereo not given),6.3,0.5,0.9,0.0,x,x
Cc1ccc(S(=O)Cc2ccc(C(=O)N3CCN(C(=O)c4ccco4)CC3)o2)cc1 (stereo not given),7.5,4.4,0.2,0.1,x,x
O=C(CN1CCN(CC(=O)Nc2ccc(Cl)c(C(F)(F)F)c2)CC1)Nc1ccc(F)cc1,17.0,11.5,-0.7,0.2,x,x
Cc1ccc(C(=O)O)cc1N1C(=O)c2ccc(Oc3ccc([N+](=O)[O-])cc3)cc2C1=O,-10.6,0.3,6.8*,0.3,0.3,1.6
C/C(CC(=O)Nc1ccc2c(c1)OCCO2)=N\NC(=O)C(c1ccccc1)c1ccccc1,11.3,6.1,5.1*,0.1,-0.1,-4.9
Cn1ncc(C#N)c1NC(=O)c1cc(-c2ccc(Cl)cc2Cl)on1,-3.7,-33.2,-0.3,-0.2,x,x
O=C1CS/C(=N\N=C\c2ccc(O)cc2)N1,8.6,-1.5,7.4*,-0.2,-0.2,-6.2
CCN=C1SC(CC(=O)Nc2sc(C)c(C)c2C(=O)OC)C(=O)N1CC (stereo not given),-9.6,2.9,6.0*!,-0.2,2.2,7.0
COc1ccc(N(CC(=O)NC2CC2)S(=O)(=O)c2ccc(C)cc2)cc1,-9.6,-6.3,2.4,0.1,x,x
CCCc1nc2cccnc2n1C1CCN(Cc2nc3ccccc3n2C)CC1,12.7,3.7,0.2,0.2,x,x

# High-throughput results: PubChem, The Scripps Research Institute Molecular Screening Center
